The sample as a whole holds a higher share of hits than the screen did.
Tgondii IFNg = inhibitors of Toxoplasma gondii growth with IFN-gamma | Toxoplasma gondii growth in IFN-gamma-treated host cells; active compounds read low | activity change, negative = inhibition, % (test concentration not listed) | 3.8% of 69,000 active; in the data active = activity change below about -70%, passing the limit was not always enough;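 note: host cells are HeLa cells infected with Toxoplasma gondii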
Large screens that a line does not name were inactive; ! = not confirmed by another sample.

CNC(=O)c1nn(C)c2c1C(C)(C)Cc1cnc(Nc3ccc(N4CCN(C)CC4)cc3)nc1-2	none
Nc1nc(NCC2CCC(CNS(=O)(=O)c3cccc4ccccc34)CC2)nc2ccccc12 (centres undefined)	Tgondii IFNg -76.7!
CN(C)C(=O)N1CCC2(CCCN(C(=O)Cc3cccnc3)C2)C1 (centres undefined)	none
Cc1cc(C)nc(SCc2ccc(C(=O)Nc3nccs3)cc2)n1	Tgondii IFNg -88
CC(C)(C#N)c1ccc(N2C(=O)OCc3cnc4ccc(-c5cnc6ccccc6c5)cc4c32)cc1	Tgondii IFNg -85.0
CCOC(=O)c1nnn(-c2nonc2N)c1CSc1nc2ccccc2s1	none
CC(C)(C)Cn1c(N)nc2ccc(-c3[nH]c(C(C)(C)C)nc3-c3ccc(F)cc3)nc21	Tgondii IFNg -83.1
Cc1cc(C)c(NC(=O)c2nnn(Cc3nc(-c4ccc(Cl)cc4)oc3C)c2C)c(C)c1	none
COc1ccccc1C(=O)Nc1ccc(-c2nc(Cn3cc(C)cn3)c(C)o2)cc1	none
CC1CCN(S(=O)(=O)c2ccc3c(ccc(=O)n3CC(=O)NC3CCCC3)c2)CC1	none
O=C1NCN(c2ccccc2)C12CCN(CCCC(c1ccc(F)cc1)c1ccc(F)cc1)CC2	Tgondii IFNg -81
CC(=O)Oc1cccc(-c2csc(-n3nc(C(F)(F)F)cc3-c3ccc(Cl)cc3)n2)c1	Tgondii IFNg -93.2
Cc1ccc2oc(=O)n(CCC(=O)N3CCC4(CN(C)C(=O)O4)C3)c2c1 (centres undefined)	none
Cc1oc(-c2ccccc2)nc1Cc1noc(COc2ccccc2)n1	none
COc1ccc(Cn2c(-c3ccccc3OC)n[nH]c2=O)cc1	none
CCOCC1CN(C(=O)Cc2ccccn2)Cc2c1cnn2C (centres undefined)	none
COCCN1C(=O)CCc2cc(NS(=O)(=O)c3ccc(F)cc3)ccc21	none
CN1CCN(c2ccc(NC(=O)Nc3ccc(C(F)(F)F)cc3)cc2)CC1	none
COc1ccc2c(c1)OC(C)(C)CC2NC(=O)CCc1cnccn1 (centres undefined)	none
O=C1CCCN1Cc1nnc2n1CCCN(c1ncccn1)C2	none
Cc1c(CN(C)Cc2cccc(C(C)(C)C)c2O)cnn1C	Tgondii IFNg -93.1
CC(C)N1CCOCC2(CCCN(C(=O)c3ccc4ncccc4c3)C2)C1 (centres undefined)	none
CN(C)C1CC2(CCN(C(=O)c3csnn3)CC2)c2ccccc21 (centres undefined)	none
O=C(Nc1ccc(F)cc1F)c1c(O)c2cccnc2n(-c2ccccc2)c1=O	none
CCn1c(SCc2nc(-c3cccc(Cl)c3)oc2C)nc2c(=O)[nH]cnc21	none
COc1ccc(-c2nc(C)c(C(C)=O)n2O)cc1OC	none
N#Cc1ccc(N2CCC3(CC2)CC(Oc2cccnc2)CO3)cc1 (centres undefined)	none
COc1cc(C(=O)N2CCC3(CC2)NC(=O)c2ccc(Cl)cc2N3)cc(OC)c1OC	none
CCOc1ccc(C(=O)NCCc2sc(-c3cccc(C)c3)nc2C)cc1	none
CC(C)c1ccc(S(=O)(=O)NCC(c2cccnc2)c2c[nH]c3ccccc23)cc1 (centres undefined)	none
Cn1ccc2c(-c3cc(N4CCCCC4)ncn3)ccnc21	none
COc1ccc(C2c3[nH]c4ccccc4c3CCN2C(=O)c2cccc(OC)c2)cc1 (centres undefined)	Tgondii IFNg -99
CNC(=O)c1ccc(-c2nc(CN3CCN(S(=O)(=O)c4ccc(OC)cc4)CC3)c(C)o2)cc1	none
O=C(Nc1ccccc1Cl)c1nc(Nc2ccccc2)c2ccccc2n1	none
CC(C)(C)c1nc(SCc2nc(-c3cccc(-n4cccc4)c3)no2)n[nH]1	Tgondii IFNg -81
Cc1nc(CN2CCc3ncnc(-c4ccc(F)cc4)c3CC2)cs1	none
Cc1ccc(Cl)cc1NC(=O)c1nnn(Cc2nc(-c3ccccc3)oc2C)c1C	none
CNCCC=C1c2ccccc2C=Cc2ccccc21	none
Cc1cc(Nc2ccc(C(=O)O)cc2)nc(N)n1	none
Cc1cc(C(=O)N2CCC(c3cc4c(ncn4C)c(NCC4CC4)n3)CC2)ccc1Cl	Tgondii IFNg -85
CCCc1cc(C(=O)NCc2ccc(-c3ccnc4ncnn34)cc2)no1	none
Cc1cccnc1CC(C)Nc1cc(N2CCOCC2)nc(N)n1 (centres undefined)	none
Cc1ccc(-c2cc(O)c3c(c2)CN(C(=O)CCCn2cncn2)CCO3)cc1	Tgondii IFNg -75.7
Cc1cc(SCc2ccc(C(=O)O)cc2)nc(SCc2ccc(Cl)cc2)n1	none
CC[C@@]1(C2O[C@@H](C3O[C@@](O)(CO)[C@H](C)C[C@@H]3C)C[C@@H]2C)CC[C@H]([C@]2(C)CC[C@]3(C[C@H](O)[C@@H](C)[C@@H]([C@@H](C)[C@@H](OC)[C@H](C)C(=O)O)O3)O2)O1 (some centres undefined)	Tgondii IFNg -80
Cc1ccc(-c2nc(NC(=O)c3cc(C(C)(C)C)nn3C)sc2C)cc1Cl	Tgondii IFNg -78
CC(=O)c1csc(NC(=O)c2cnc(C(C)(C)C)nc2)n1	none
COc1ccccc1CNc1nc(-c2nnc(-c3ccc(C)cc3)o2)nc2ccccc12	none
CSc1ccc(C2c3[nH]c4ccccc4c3CCN2C(=O)c2cccc(N(C)C)c2)cc1 (centres undefined)	none
Cc1oc(C2CCN(C(=O)Cc3ccccc3F)CC2)nc1C(=O)N1CCCC1	none
Cc1onc(-c2ccccc2)c1C(=O)N1CCc2c(c(C(=O)N(C)C)nn2Cc2ccccc2)C1	none
CCN1c2cc(Cl)ccc2C(=O)NC12CCN(C(=O)Nc1ccccc1OC)CC2	none
Cc1ccc(N2CCN(c3nc(-c4ccc(Cl)cc4)nc4ccccc34)CC2)c(C)c1	none
CSCC1CN(/N=C/c2ccc([N+](=O)[O-])o2)C(=O)O1 (centres undefined)	none
CCc1cc(CN(C)Cc2cccc(OC)c2O)on1	none
COc1ccc(-c2ccccc2[C@@H]2[C@@H](C#N)N(C(=O)NC(C)C)[C@H]2CO)cc1	none
Cc1cc(N2CCCC2)n2nc(CN3CCC(N4CCCCC4)CC3)nc2n1	none
Cc1ccc(SCc2ccccc2C(=O)Nc2cc(Cl)ccc2O)cc1	Tgondii IFNg -74.7
COc1ccc([C@H]2N(C(=O)CCn3cnc4ccccc43)CCC[C@]23CCC(=O)N3)cc1	none
COc1ccc(S(=O)(=O)N2CCC(c3n[nH]c(=O)cc3-c3cc(C)no3)CC2)cc1	none
Cc1ccccc1NC(=O)c1c(O)c2cccnc2n(-c2cccc(F)c2)c1=O	Tgondii IFNg -94
COc1cc(Br)c(-c2cc3ccccc3oc2=O)cc1OC	Tgondii IFNg -86
Cc1ccc(NC(=O)CC(=O)NC(CCO)c2ccc(C)cc2)cc1 (centres undefined)	none
CC(C)C(=O)NC1COC2(CCN(C(=O)Cc3ccccn3)CC2)C1 (centres undefined)	none
CO[C@@H]1CN(C(=O)Cc2ccsc2)[C@H]2CCCO[C@@H]12	none
Clc1cccc(CSc2nc(NCCc3ccccc3)c3ccccc3n2)c1	none
CN(C)S(=O)(=O)c1ccc2c(c1)cc(C(=O)NCCCN1CCCC1)n2Cc1ccccc1	Tgondii IFNg -96
COCCn1c(C)cc2cc(NC(=O)c3ccccc3Cn3ccnc3)ccc21	none
Cc1ccsc1C(=O)N1CC[C@@H]2OCCN(C)[C@@H]2C1	none
Cc1ccc(CNc2nc(-c3nnc(-c4cccc(C)c4)o3)nc3ccccc23)cc1	none
CN(C)C(=O)c1cncc(-c2cc(O)cc(CCC3CCCCN3)c2)n1 (centres undefined)	none
CC(C)CCNc1ccc(-c2ccc(Cl)cc2)nn1	none
CN1C(=O)CC(C(=O)N2CC(c3cccnc3)C2)c2ccccc21 (centres undefined)	none
COC(=O)c1c(NCCN2CCCc3ccccc32)c2cc(F)ccc2[nH]c1=O	none
O=C(NCc1cccnc1)c1c(O)c2ccccc2n(-c2ccccc2)c1=O	none
COc1ccc2c(c1)C1=C(CC2)C(c2ccc(F)cc2)NC(=S)N1 (centres undefined)	none
